# In paper PMC5540273 (PLoS ONE, 2017):
# System: CDKL5
# Settings: concentration: 1 μM, replicates: in singlicate; n = 1
# 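Also: KINOMEscan kinase panel screen.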
row,Compound,%Inh [%]
1,COc1cc2nccc(Nc3ccc(NC(=O)c4ccc(C)cc4)c(O)c3)c2cc1OC.Cl [GW440132],0
2,Nc1ncnc2[nH]c(-c3ccccc3)nc12 [AH5015],0
3,Cl.NC(=O)c1cccc(Nc2nccc(Nc3ccc(Oc4cccc(Cl)c4)c(Cl)c3)n2)c1 [GW659008],0
4,COC(=O)c1c(-c2ccccc2)c2cc(OC)ccc2c(=O)n1Cc1ccccc1,0
5,CN(C)CCN(C)C(=O)c1cc(-c2ccncc2)c(-c2ccc(Cl)c(O)c2)o1.Cl.Cl [SB-710397],2
6,CS(=O)(=O)c1ccc(-c2c(-c3ncn[nH]3)sc(N3CCOCC3)c2C#N)cc1,0
7,CC(=O)Nc1nc2cnc(Nc3cc(NC(=O)c4cccc(CCC#N)c4)ccc3C)nc2s1,4
8,COc1ccc(Nc2nccc(NCCNC(=O)Nc3ccccc3F)n2)cc1 [GSK1379901],3
9,CN1C(=O)C(Nc2ccc(Cl)c(C(=O)O)c2)=C(c2ccc(Cl)cc2)C1=O [SB-404290],16
10,Cn1cncc1-c1ccc2ncnc(Nc3ccc(OCc4ccccc4)cc3)c2c1 [GW320571],0
11,COc1cc2ncn(-c3cc(OCC4CCCO4)c(C(N)=O)s3)c2cc1OC (centres unmarked) [GSK204607],0
12,COc1ccccc1-c1ccc2c(NC(=O)C3CC3)n[nH]c2n1 [SB-711239],3
13,CSc1nn2c(=O)cc(N3CCOCC3)nc2n1Cc1cccc(C(F)(F)F)c1C [GSK2363608],0
14,Cc1c(Cn2ccn3c(=O)cc(N4CCOCC4)nc23)cccc1C(F)(F)F [GSK2289044],16
15,Cc1ccc(NC(=O)Nc2cccc(Cl)c2)cc1-c1ccc(C(=O)Nc2ccncc2)cc1 [GSK1398468],0
16,Cl.Oc1ccc(-c2nc(-c3ccccc3)[nH]c2-c2ccncc2)cc1 [SB-428218],0
17,C[C@@H]1CCCCN1c1cc(-c2ccc3c(N)n[nH]c3c2)nc(N)n1 [GSK2258759],0
18,COC(=O)c1c(-c2ccccc2)c2cc(C(=O)O)ccc2c(=O)n1Cc1ccccc1,21

row,Compound,%Inh [%]
1,Cc1cccc(-c2nc(Nc3ccc4[nH]ncc4c3)c3ccccc3n2)n1 [GW857175],18
2,Nc1nc(-c2nccs2)c(-c2ccnc3ccccc23)s1 [GW693542],4
3,Cc1c(O)cccc1Nc1ccnc2ccc(C(F)(F)F)cc12.Cl [GW466413],0
4,O=C(Nc1ccc2c(c1)OCO2)NC1CCN(c2ccnc(Nc3ccc(F)cc3)n2)C1 (centres unmarked) [GSK1379724],3
5,Cc1ccccc1-n1cnc2c(N)ncnc21 [SKF-97510],0
6,Cc1ccc(C(=O)Nc2ccc(Nc3ccnc4cc(-c5ccccn5)ccc34)cc2O)cc1.Cl [GW440146],2
7,COc1ccc(Nc2nccc(-c3cccc(NC(=O)c4cc5cc(F)ccc5[nH]4)c3)n2)cc1 [GSK1229782],0
8,COc1cccc(-c2cc(-c3c[nH]nc3-c3ccccn3)ccn2)c1 [GW680338],0
9,Cc1cccc(-c2nc(-c3ccc(S(C)(=O)=O)cc3)sc2-c2ccnc(NCCc3ccccc3)c2)c1,23
10,Clc1cc(Cl)cc(Nc2ccnc(Nc3cc(Cl)cc(Cl)c3)n2)c1 [GSK175726],0
11,O=C(Nc1n[nH]c2nc(-c3nccs3)c(Br)cc12)C1CC1 [SB-742251],0
12,O=C(Nc1n[nH]c2cc(-c3cccc(F)c3F)ccc12)C1CC1 [SB-733894],0
13,Cc1nnc(-c2ccc3occ(-c4ccc(S(C)=O)cc4)c3c2)[nH]1 (centres unmarked),12
14,Cc1cccc(-c2nc(C)cc(Nc3ccncc3)n2)n1 [GSK257997],6
15,NC(=O)c1nnc2ccccc2c1N,9
16,O=c1cc(N2CCOCC2)nc2n(Cc3cccc(Cl)c3Cl)ccn12 [GSK2286295],2
17,CS(=O)(=O)c1ccc(-c2nc3n(c2-c2ccncc2)CCC3)cc1 [SKF-105942],4
18,COc1ccc(C2=C(Nc3cccc(C(=O)O)c3)C(=O)NC2=O)cc1 [SB-390765],13

# System: CHEK1
# Settings: concentration: 1 μM, replicates: in singlicate; n = 1
row,Compound,%Inh [%]
1,COc1cc2nccc(Nc3ccc(NC(=O)c4ccc(C)cc4)c(O)c3)c2cc1OC.Cl [GW440132],0
2,Nc1ncnc2[nH]c(-c3ccccc3)nc12 [AH5015],0
3,Cl.NC(=O)c1cccc(Nc2nccc(Nc3ccc(Oc4cccc(Cl)c4)c(Cl)c3)n2)c1 [GW659008],0
4,COC(=O)c1c(-c2ccccc2)c2cc(OC)ccc2c(=O)n1Cc1ccccc1,0
5,CN(C)CCN(C)C(=O)c1cc(-c2ccncc2)c(-c2ccc(Cl)c(O)c2)o1.Cl.Cl [SB-710397],9
6,CS(=O)(=O)c1ccc(-c2c(-c3ncn[nH]3)sc(N3CCOCC3)c2C#N)cc1,0
7,CC(=O)Nc1nc2cnc(Nc3cc(NC(=O)c4cccc(CCC#N)c4)ccc3C)nc2s1,0
8,COc1ccc(Nc2nccc(NCCNC(=O)Nc3ccccc3F)n2)cc1 [GSK1379901],0
9,CN1C(=O)C(Nc2ccc(Cl)c(C(=O)O)c2)=C(c2ccc(Cl)cc2)C1=O [SB-404290],0
10,Cn1cncc1-c1ccc2ncnc(Nc3ccc(OCc4ccccc4)cc3)c2c1 [GW320571],15
11,COc1cc2ncn(-c3cc(OCC4CCCO4)c(C(N)=O)s3)c2cc1OC (centres unmarked) [GSK204607],0
12,COc1ccccc1-c1ccc2c(NC(=O)C3CC3)n[nH]c2n1 [SB-711239],11
13,Cc1c(Cn2ccn3c(=O)cc(N4CCOCC4)nc23)cccc1C(F)(F)F [GSK2289044],0
14,Cc1ccc(NC(=O)Nc2cccc(Cl)c2)cc1-c1ccc(C(=O)Nc2ccncc2)cc1 [GSK1398468],0
15,Cl.Oc1ccc(-c2nc(-c3ccccc3)[nH]c2-c2ccncc2)cc1 [SB-428218],0
16,C[C@@H]1CCCCN1c1cc(-c2ccc3c(N)n[nH]c3c2)nc(N)n1 [GSK2258759],0
17,COC(=O)c1c(-c2ccccc2)c2cc(C(=O)O)ccc2c(=O)n1Cc1ccccc1,0
18,Cc1cccc(-c2nc(Nc3ccc4[nH]ncc4c3)c3ccccc3n2)n1 [GW857175],4

row,Compound,%Inh [%]
1,Nc1nc(-c2nccs2)c(-c2ccnc3ccccc23)s1 [GW693542],5
2,Cc1c(O)cccc1Nc1ccnc2ccc(C(F)(F)F)cc12.Cl [GW466413],0
3,O=C(Nc1ccc2c(c1)OCO2)NC1CCN(c2ccnc(Nc3ccc(F)cc3)n2)C1 (centres unmarked) [GSK1379724],0
4,Cc1ccccc1-n1cnc2c(N)ncnc21 [SKF-97510],5
5,Cc1ccc(C(=O)Nc2ccc(Nc3ccnc4cc(-c5ccccn5)ccc34)cc2O)cc1.Cl [GW440146],0
6,COc1ccc(Nc2nccc(-c3cccc(NC(=O)c4cc5cc(F)ccc5[nH]4)c3)n2)cc1 [GSK1229782],0
7,COc1cccc(-c2cc(-c3c[nH]nc3-c3ccccn3)ccn2)c1 [GW680338],0
8,Cc1cccc(-c2nc(-c3ccc(S(C)(=O)=O)cc3)sc2-c2ccnc(NCCc3ccccc3)c2)c1,0
9,Clc1cc(Cl)cc(Nc2ccnc(Nc3cc(Cl)cc(Cl)c3)n2)c1 [GSK175726],0
10,O=C(Nc1n[nH]c2nc(-c3nccs3)c(Br)cc12)C1CC1 [SB-742251],0
11,O=C(Nc1n[nH]c2cc(-c3cccc(F)c3F)ccc12)C1CC1 [SB-733894],3
12,Cc1nnc(-c2ccc3occ(-c4ccc(S(C)=O)cc4)c3c2)[nH]1 (centres unmarked),0
13,Cc1cccc(-c2nc(C)cc(Nc3ccncc3)n2)n1 [GSK257997],0
14,NC(=O)c1nnc2ccccc2c1N,0
15,O=c1cc(N2CCOCC2)nc2n(Cc3cccc(Cl)c3Cl)ccn12 [GSK2286295],0
16,CS(=O)(=O)c1ccc(-c2nc3n(c2-c2ccncc2)CCC3)cc1 [SKF-105942],0
17,COc1ccc(C2=C(Nc3cccc(C(=O)O)c3)C(=O)NC2=O)cc1 [SB-390765],0
